Results filed as inconclusive are left out. Activity calls are given as the source filed them.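 How the source made its calls, unless noted: active means normalized viability below 100% at a tested concentration; inactive means the rest.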
Assays:
[1] = growth inhibition of DIPG glioma cells, dose response, cell-based, SU-DIPG-XVII, MIPE5.0, CellTiter-Glo, qHTS (AID 1347060; cut-off not given, nearly all actives have AC50 up to about 26 µM;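 on AC50: cells exposed to compound for 48 hours before viability readout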); conditions: SU-DIPG-XVII viability, CellTiter-Glo ATP luminescence
[2] = growth inhibition of DIPG glioma cells, dose response, cell-based, SU-DIPG-XIII, MIPE4.0, CellTiter-Glo, qHTS (AID 1347061; cut-off not given, nearly all actives have AC50 up to about 37 µM;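 further: cells exposed to compound for 48 hours before readout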); conditions: SU-DIPG-XIII viability, CellTiter-Glo ATP luminescence
[3] = growth inhibition of DIPG glioma cells, dose response, cell-based, JHH-DIPG-1, MIPE4.0, CellTiter-Glo, qHTS (AID 1347062; cut-off not given, nearly all actives have AC50 up to about 27 µM;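 on AC50: cells exposed to compound for two days before readout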); conditions: JHH-DIPG-1 viability, CellTiter-Glo ATP luminescence
[4] = growth inhibition of DIPG glioma cells, dose response, cell-based, SU-DIPG-XIII, MIPE5.0, CellTiter-Glo, qHTS (AID 1347064; cut-off not given, nearly all actives have AC50 up to about 23 µM;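 on AC50: cells exposed to compound for 48 hours before the viability read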); conditions: SU-DIPG-XIII viability, CellTiter-Glo ATP luminescence
[5] = viability loss in pontine glioma line – cell-based, SU-DIPG-XXV, MIPE5.0, CellTiter-Glo, qHTS, dose response (AID 1347065; cut-off not given, nearly all actives have AC50 up to about 26 µM;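 further: cells exposed to compound for 48 hours before ATP readout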); conditions: CellTiter-Glo ATP luminescence
[6] = SU-DIPG-VI glioma cell viability, MIPE4.0 library, CellTiter-Glo luminescence, qHTS (AID 1347066; cut-off not given, nearly all actives have AC50 up to about 30 µM;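 further: cells exposed to compound for 48 hours before readout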); conditions: CellTiter-Glo ATP luminescence
[7] = SU-DIPG-XXV glioma cell viability, MIPE5.0 library, qHTS (AID 1347068; cut-off not given, nearly all actives have IC50 up to about 30 µM)
[8] = JHH-DIPG-1 glioma cell viability, MIPE5.0 library, CellTiter-Glo luminescence, qHTS (AID 1347067; cut-off not given, nearly all actives have AC50 up to about 26 µM;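 further: cells exposed to compound for 48 hours before readout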); conditions: JHH-DIPG-1 glioma viability, CellTiter-Glo ATP luminescence
[9] = sensitizers of A549 cells to miR-34 induction, primary screen, imaging, A549 dox-inducible miR-34, nuclei and caspase counts (AID 1347080;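 active means compounds whose cell count with miR-34 switched on is under 0.7 times the count with it off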); conditions: A549 miR-34 inducible, Hoechst nuclei count, 48 h
[10] = modifiers of HSF1 nuclear foci, imaging, Selleck Cancer Library (AID 1347162; in the data active means plate-normalised HSF1 focus index below about 0.46); conditions: human cells, at 10 µM; SSMD: measured here: HSF1 foci SSMD mean; cell count: measured here: cell number; plate-normalised HSF1 focus index: stronger effect = lower value
[11] = survival rescue of mitochondrial mutant cells in low glucose, primary screen, MELAS cybrids, Rieske KO mouse fibroblasts, CellTiter-Glo (AID 1508586;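 active means mean z-score across replicates of 1.96 or higher in either the MELAS or the Rieske mutant cell line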;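 further: z relative to plate mean and SD of compound and empty wells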)
[12] = ovarian cancer cell viability with rucaparib, profiling panel, oncology-focused library, rucaparib conditional (AID 1508598); conditions: patient-derived ovarian cancer cells, CellTiter-Glo viability, 144 h, stronger effect = lower value

C[C@H]1[C@H](C)CC[C@]2(C(=O)O)CC[C@]3(C)C(=CC[C@@H]4[C@@]5(C)C[C@@H](O)[C@H](O)[C@@](C)(CO)[C@@H]5CC[C@]43C)[C@H]12
inactive: outcome [1] | outcome [2] | outcome [3] | outcome [4] | outcome [5] | outcome [6] | outcome [7]

CN(C)CC(C)(C)CNc1nn2c(-c3ccccc3)nnc2cc1C1CCC1
inactive: outcome [1] | outcome [2] | outcome [4] | outcome [5] | outcome [6] | outcome [8] | outcome [7]
active: AC50 [3] 16.6 µM

Cn1cnc2c(F)c(Nc3ccc(Br)cc3Cl)c(C(=O)NOCCO)cc21
0.759: fold change ([9]; measured here: relative caspase fold change +Dox/-Dox)
3770: cell count ([9]; measured here: total cells with miR-34 induction, stronger effect = lower value)
inactive: outcome [6] | fold change ([9]; stronger effect = lower value, cell number ratio, induced over uninduced) 1.01 | plate-normalised HSF1 focus index [10] 1.09 | z-score ([11]; MELAS cybrid survival, CellTiter-Glo 48 h, stronger effect = higher value) -0.103 | viability ([12]; at 0.000305 µM, OCI-C5x cells, with rucaparib 10 µM, 100% = cells with rucaparib alone) 105% | viability ([12]; at 0.000305 µM, OCI-C5x cells, without rucaparib) 106% | viability ([12]; at 0.00122 µM, OCI-C5x cells, with rucaparib 10 µM, 100% = cells with rucaparib alone) 104% | viability ([12]; at 0.00488 µM, OCI-C5x cells, with rucaparib 10 µM, 100% = cells with rucaparib alone) 101% | viability ([12]; at 0.0195 µM, OCI-C5x cells, with rucaparib 10 µM, 100% = cells with rucaparib alone) 110% | viability ([12]; at 0.0781 µM, OCI-C5x cells, with rucaparib 10 µM, 100% = cells with rucaparib alone) 102% | viability ([12]; at 0.313 µM, OCI-C5x cells, with rucaparib 10 µM, 100% = cells with rucaparib alone) 104%
3730: cell count ([9]; measured here: total cells without miR-34 induction)
2.54: SSMD [10]
-0.489: z-score ([11]; Rieske KO mouse fibroblast survival, CellTiter-Glo 72 h)
active: AC50 [1] 4.17 µM | AC50 [2] 10.5 µM | AC50 [3] 9.35 µM | AC50 [4] 5.9 µM | AC50 [5] 4.68 µM | AC50 [8] 0.833 µM | viability ([12]; at 0.000305 µM, OCI-P5x cells, with rucaparib 20 µM, 100% = cells with rucaparib alone) 80.8% | viability ([12]; at 0.000305 µM, OCI-P5x cells, without rucaparib) 84.9% | viability ([12]; at 0.00122 µM, OCI-C5x cells, without rucaparib) 92.6% | viability ([12]; at 0.00122 µM, OCI-P5x cells, with rucaparib 20 µM, 100% = cells with rucaparib alone) 81.4% | viability ([12]; at 0.00122 µM, OCI-P5x cells, without rucaparib) 82.8% | viability ([12]; at 0.00488 µM, OCI-C5x cells, without rucaparib) 93.7% | viability ([12]; at 0.00488 µM, OCI-P5x cells, with rucaparib 20 µM, 100% = cells with rucaparib alone) 70.3% | viability ([12]; at 0.00488 µM, OCI-P5x cells, without rucaparib) 75.1% | viability ([12]; at 0.0195 µM, OCI-C5x cells, without rucaparib) 92.3% | viability ([12]; at 0.0195 µM, OCI-P5x cells, with rucaparib 20 µM, 100% = cells with rucaparib alone) 56.4% | viability ([12]; at 0.0195 µM, OCI-P5x cells, without rucaparib) 70.1% | viability ([12]; at 0.0781 µM, OCI-C5x cells, without rucaparib) 83.8% | viability ([12]; at 0.0781 µM, OCI-P5x cells, with rucaparib 20 µM, 100% = cells with rucaparib alone) 53.5% | viability ([12]; at 0.0781 µM, OCI-P5x cells, without rucaparib) 65.2% | viability ([12]; at 0.313 µM, OCI-C5x cells, without rucaparib) 80.4% | viability ([12]; at 0.313 µM, OCI-P5x cells, with rucaparib 20 µM, 100% = cells with rucaparib alone) 43.6% | viability ([12]; at 0.313 µM, OCI-P5x cells, without rucaparib) 59.6% | viability ([12]; at 1.25 µM, OCI-C5x cells, with rucaparib 10 µM, 100% = cells with rucaparib alone) 84% | viability ([12]; at 1.25 µM, OCI-C5x cells, without rucaparib) 82.2% | viability ([12]; at 1.25 µM, OCI-P5x cells, with rucaparib 20 µM, 100% = cells with rucaparib alone) 38.2% | viability ([12]; at 1.25 µM, OCI-P5x cells, without rucaparib) 61.5% | viability ([12]; at 5 µM, OCI-C5x cells, with rucaparib 10 µM, 100% = cells with rucaparib alone) 49.5% | viability ([12]; at 5 µM, OCI-C5x cells, without rucaparib) 51.1% | viability ([12]; at 5 µM, OCI-P5x cells, with rucaparib 20 µM, 100% = cells with rucaparib alone) 25.6% | viability ([12]; at 5 µM, OCI-P5x cells, without rucaparib) 32.7%
7320: cell count [10]

O=C(NC[C@H](O)CO)c1ccncc1Nc1ccc(I)cc1F
inactive: outcome [6] | outcome [7]
active: AC50 [1] 0.742 µM | AC50 [2] 1.32 µM | AC50 [3] 1.48 µM | AC50 [4] 0.417 µM | AC50 [5] 0.59 µM | AC50 [8] 0.332 µM

O=C(CCCCCCC(=O)Nc1cccnc1)NO
inactive: plate-normalised HSF1 focus index [10] 1.07
1.14: SSMD [10]
7080: cell count [10]
active: AC50 [1] 8.33 µM | AC50 [2] 9.35 µM | AC50 [3] 7.43 µM | AC50 [4] 5.9 µM | AC50 [5] 7.42 µM | AC50 [8] 3.32 µM

Source: PubChem BioAssay
